GBA mod = Glucocerebrosidase | hit rate 1.1% among 48,000 | Potency, µM | purified enzyme, resorufin glucoside fluorescence (screen aimed at inhibitors), 20 min | Lysosomal acid glucosylceramidase (Homo sapiens), P04062; in the data active means potency below about 15 µM; inconclusive means mostly about 16 µM to 33 µM;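 further: the screen sought inhibitors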
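Wild-type enzyme at 0.2 nM final in 50mM citric acid/KH2PO4, 10mM sodium taurocholate, 0.01% tween-20, pH 5.9, with resorufin beta-D-glucopyranoside at 30 uM final. Compounds titrated, 20 min at RT, red fluorescence read; AC50 from titration.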
PK Bst = Pyruvate Kinase; Potency, µM; purified pyruvate kinase, luminescence ATP production; ribose 5-phosphate activator present at AC10; hit rate 1.2% among 51,000; in the data active means potency below about 11 µM; inconclusive means mostly about 12 µM to 25 µM;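 the screen sought inhibitors and activators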;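 further: scaled between full activation by ribose 5 phosphate and full inhibition by luteolin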
ERK AVP inh = qHTS Assay for Inhibitors of the ERK Signaling Pathway using a Homogeneous Screening Assay | HEK293-V1b, vasopressin-stimulated pERK AlphaScreen | Potency, µM (doses to about 57.5 µM), for the others: at the highest dose activity, negative = inhibition, actives largely listed as inhibitors | hit rate 0.99% among 72,000 | AID 995, 2007; further: on the % scale 0 is the no-effect control and ±100 the full control effect; nearly all actives have a fitted effect of over 55% in size
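V1b-HEK293 cells; cpd 30 min 37C; 25 nM vasopressin 5 min; lyse 10 min; AlphaScreen beads 5 hr RT. Normalized to DMSO basal and 25 nM vasopressin; AC50 by Hill fit.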
FLuc inh = qHTS Assay for Inhibitors of Firefly Luciferase | Luciferin 4-monooxygenase (Photinus pyralis), P08659 | purified firefly luciferase, luminescence, 8 min | Potency, µM (highest dose often 57.1 µM), inactives show at the top dose activity change, negative = inhibition, usual class: inhibitors | hit rate 2.2% among 72,000; further: on the % scale 0 is the no-effect control and ±100 the full control effect; nearly all actives have a fitted effect of over 40% in size
Target sequence (P08659 whole entry, looked up): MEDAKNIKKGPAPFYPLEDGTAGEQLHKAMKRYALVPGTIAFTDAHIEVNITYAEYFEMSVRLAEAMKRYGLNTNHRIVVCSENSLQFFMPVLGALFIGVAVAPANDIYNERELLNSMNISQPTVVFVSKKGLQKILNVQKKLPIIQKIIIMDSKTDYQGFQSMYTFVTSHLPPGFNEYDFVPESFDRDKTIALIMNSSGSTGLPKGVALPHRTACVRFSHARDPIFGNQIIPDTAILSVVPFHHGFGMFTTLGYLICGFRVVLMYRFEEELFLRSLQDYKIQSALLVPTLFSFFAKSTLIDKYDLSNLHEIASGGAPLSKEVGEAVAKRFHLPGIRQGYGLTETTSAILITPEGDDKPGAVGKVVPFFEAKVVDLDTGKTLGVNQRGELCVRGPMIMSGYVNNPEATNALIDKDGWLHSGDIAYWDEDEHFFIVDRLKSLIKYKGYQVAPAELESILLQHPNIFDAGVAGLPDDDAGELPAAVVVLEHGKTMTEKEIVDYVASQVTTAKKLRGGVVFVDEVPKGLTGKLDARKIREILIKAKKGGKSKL
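Compounds were tested as concentration series (qHTS) against purified P. pyralis luciferase with luciferin and 10 uM ATP in 50 mM imidazole pH 7.2, 50 mM KCl, 7 mM MgCl2, 0.01% Tween 20, 0.05% BSA. Luminescence was read after 8 min at ambient temperature.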
* = called active by the depositor; [ ] = another dose, or the depositor's remark. A selection: hits, their analogues and other compounds. The true share with any hit is near 3.9%. Unless noted, the call rests on the fitted dose curve; in most records, active means well fitted curve in the direction sought with a large enough effect; inconclusive means small, poorly fitted or top-dose-only effect, or another doubt; inactive means no such curve, though single readings can be large; an effect the other way counts as inactive or inconclusive. Potency means the concentration at half of the fitted maximal effect.

What do the screens show for `O=C(CSc1ccc(-c2nc3ccccc3[nH]2)cn1)N1CCN(C(=O)c2ccco2)CC1`?
PK Bst: inactive; ERK AVP inh: inconclusive; FLuc inh: 20µM*

How did COc1ccccc1-c1cc(C(=O)NCc2ccccc2)no1 do in these assays?
PK Bst: >57; ERK AVP inh: 34.5%; FLuc inh: -19.0%

Results for CCOC(=O)C1CCN(c2c(NCc3ccc(C(=O)O)cc3)c(=O)c2=O)CC1 ?
FLuc inh: -1.2%

How did Cc1cccc(CNc2ncncc2-c2cccnc2)c1 do in these assays?
ERK AVP inh: 23.5%; FLuc inh: -1.5%[2.29 µM]

Results for Cc1ccc(O)c(NC(=O)c2cccc(NC(=O)c3ccco3)c2)c1 ?
GBA mod: >76.9; PK Bst: >57; ERK AVP inh: -26.0%; FLuc inh: -17.4%

What do the screens show for `NC(N)=NC[C@H](N)C(=O)O`?
ERK AVP inh: -5.6%[11.5 µM]; FLuc inh: 1.0%[11.4 µM]

How did N#Cc1nc(-c2ccc(Cl)cc2)oc1N1CCCCC1 do in these assays?
PK Bst: 5.06*; FLuc inh: 1.9%[25.5 µM]

How did COC(=O)c1ccccc1NC(=O)COC(=O)c1cccnc1 do in these assays?
GBA mod: >76.9; PK Bst: >57; ERK AVP inh: 2.0%; FLuc inh: -3.1%

What do the screens show for `Cc1cc(C)cc(Nc2ncc3c(n2)CCCC3=O)c1`?
GBA mod: >76.9; ERK AVP inh: 4.0%; FLuc inh: 12.6µM*

How did CCCC1C(c2ccco2)NC(c2ccco2)CC1(C)O (centres undefined) do in these assays?
GBA mod: >76.9; PK Bst: inconclusive; ERK AVP inh: -20.4%; FLuc inh: 12.6µM*

What do the screens show for `CCOC(=O)c1ccc(N2C(=O)c3n[nH]c(C)c3C2c2ccco2)cc1` (centres undefined)?
GBA mod: >76.9; PK Bst: >57; ERK AVP inh: -16.1%; FLuc inh: -3.7%

Results for CCOc1cc(C2C(C(=O)OC(C)C)=C(C)N=C3SCCC(=O)N32)ccc1OC(C)=O (centres undefined) ?
GBA mod: 14.5*; PK Bst: >57; ERK AVP inh: -10.9%; FLuc inh: -1.3%

Results for COc1ccc(CCCO[C@@H](Cn2ccnc2)c2ccc(OC)cc2)cc1 ?
ERK AVP inh: inconclusive; FLuc inh: 1.9%

How did C=CCSc1nncn1/N=C/c1ccc(OC)cc1 do in these assays?
GBA mod: >76.9; PK Bst: inactive; ERK AVP inh: -4.0%; FLuc inh: 25.1µM*

What do the screens show for `CC(=O)[C@H]1CC[C@H]2[C@@H]3C=CC4=CC(=O)CC[C@@]4(C)[C@H]3CC[C@]12C`?
ERK AVP inh: 1.9%[25.7 µM]; FLuc inh: -3.7%[25.5 µM]

Results for CCc1cc2c(nc1CC)CCN(CC/C(C)=N/OC[C@@H](O)COCc1ccco1)C2 ?
ERK AVP inh: -16.4%[11.5 µM]; FLuc inh: 2.5%[11.4 µM]

What do the screens show for `COc1ccc(-c2cc3ccccc3n2CC(O)CNC(CO)(CO)CO)cc1` (centres undefined)?
GBA mod: 14.2*; PK Bst: >11.4; ERK AVP inh: -5.2%; FLuc inh: -0.7%

How did CCCCCCCCCCCCCCCCCC(=O)NCCc1ccc(O)c(O)c1 do in these assays?
ERK AVP inh: -9.0%

Results for O=C(OCc1c(Cl)cccc1Cl)c1cnccn1 ?
GBA mod: >76.9; PK Bst: 4.74*; ERK AVP inh: -22.1%; FLuc inh: 0.5%

What do the screens show for `COC(=O)[C@@]1(Cc2ccc(OC)cc2)[C@H]2c3cc(C(=O)N(C)C)n(Cc4ccc(C(F)(F)F)nc4)c3C[C@H]2CN1C(=O)c1ccccc1`?
ERK AVP inh: -3.4%

Results for COCCn1nnnc1C(c1ccccc1)N1CCN(Cc2ccc3c(c2)OCO3)CC1 (centres undefined) ?
GBA mod: >76.9; PK Bst: >57; ERK AVP inh: 39.8µM*; FLuc inh: -3.0%

Results for CCOc1ccc(-c2nnc(N(CC)C(=O)C3CCC3)s2)cc1 ?
GBA mod: >76.9; PK Bst: inconclusive; ERK AVP inh: -12.6%; FLuc inh: 15.8µM*

What do the screens show for `N#Cc1cccc(-c2nccc(NCc3ccccc3)n2)c1`?
ERK AVP inh: -5.1%; FLuc inh: -0.5%[2.29 µM]

Results for NC1=N[C@H](c2ccc(Cl)cc2)N(c2ccc(S(N)(=O)=O)cc2)C(N)=N1 ?
ERK AVP inh: -10.3%[11.5 µM]; FLuc inh: 1.7%[11.4 µM]

What do the screens show for `NC(=O)c1c(NC(=O)c2cc3ccccc3o2)sc2c1CCC2`?
GBA mod: >76.9; ERK AVP inh: -4.6%; FLuc inh: 3.16µM*

Results for Fc1ccc2nc3[nH]c4ccccc4c3nc2c1 ?
GBA mod: >76.9; PK Bst: 3.68*; ERK AVP inh: inconclusive; FLuc inh: 6.31µM*

What do the screens show for `O=C(OCC(=O)c1ccccc1Br)c1ccccn1`?
GBA mod: >76.9; ERK AVP inh: 17.2%; FLuc inh: 12.6µM*

How did COc1cccc(-c2nc(NCc3cccs3)c3ccccc3n2)c1 do in these assays?
ERK AVP inh: 31.6µM*; FLuc inh: -1.3%[2.29 µM]

Results for COCCn1c(=O)c(-c2cccs2)nc2cnc(Oc3ccccc3)nc21 ?
ERK AVP inh: 42.4%; FLuc inh: 1.0%[11.4 µM]

How did O=C(NCCN1C(=O)C2C3C=CC(C3)C2C1=O)Nc1cccnc1 (centres undefined) do in these assays?
ERK AVP inh: -10.0%; FLuc inh: -0.7%

What do the screens show for `FC(F)(F)c1ccccc1-c1nc(NCc2cccnc2)c2ccccc2n1`?
ERK AVP inh: -3.5%; FLuc inh: 1.7%[2.29 µM]

What do the screens show for `CCN(CC)S(=O)(=O)c1ccc(Cl)c(C(=O)Nc2nncs2)c1`?
GBA mod: >76.9; PK Bst: >57; ERK AVP inh: -5.8%; FLuc inh: 2.0%

What do the screens show for `COc1ccccc1-c1cc(C(=O)NCc2ccc(F)cc2)no1`?
GBA mod: 9.91*; PK Bst: >57; ERK AVP inh: 14.7%; FLuc inh: -2.5%

How did Cc1cccnc1Nc1nc(-c2ccc(O)cc2O)cs1 do in these assays?
GBA mod: inconclusive; PK Bst: 1.67*; ERK AVP inh: -8.6%; FLuc inh: 15.8µM*

What do the screens show for `COc1ccc(OCC(O)Cn2c(=N)n(Cc3ccccc3)c3ccccc32)cc1` (centres undefined)?
GBA mod: 13.8*; PK Bst: >57; ERK AVP inh: -16.2%; FLuc inh: -0.8%

How did Cc1ccc(N2C(N)=C(C#N)C(c3cccnc3)C3=C2CC(C)(C)CC3=O)cc1 (centres undefined) do in these assays?
GBA mod: >76.9; PK Bst: >57; ERK AVP inh: -32.3%; FLuc inh: 0.9%

Results for CCCOc1ccc(-c2nc(C#N)c(N3CCN(C)CC3)o2)cc1 ?
PK Bst: 7.26*; ERK AVP inh: -6.3%; FLuc inh: -3.1%

Results for Cc1cc(C(=O)CN2C(=O)c3ccccc3S2(=O)=O)c(C)n1CC1CCCO1 (centres undefined) ?
GBA mod: >76.9; ERK AVP inh: -8.5%; FLuc inh: 15.8µM*

How did COc1ccc(-c2cc(CCCC(=O)NCc3ccccn3)no2)cc1 do in these assays?
ERK AVP inh: -11.6%; FLuc inh: 10µM*
